# From the supplement of paper PMC11417369
# Over roughly 25,000 sequences, “ln(normalized median fluorescence intensity)” has its median near 6.7; the highest 2% begin near 10. Only a selection was taken, and the highest values are over-represented in it overall.
# Tested on: PfHDP1 homeodomain (GST-tagged)
# Experiment: gcPBM binding intensity (ln(normalized median fluorescence intensity)); higher = stronger DNA binding
# Outline: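 GST-tagged P. falciparum DNA-binding domains, expressed in E. coli (about 25 μg on average), were applied for 1 h to an Agilent 4 × 180k array of primer-extended double-stranded 36-bp intergenic genomic probes plus negative controls. The binding buffer was 1× PBS with 1% milk, 0.2 mg/ml BSA, 0.5% salmon testes DNA and 0.03% Triton X-100. Bound protein was detected with Alexa488 anti-GST antibody and scanned at 488 nm. Binding intensity is the highest Masliner-normalised natural-log median intensity across replicate spots of either probe orientation.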
row,Sequence,gcPBM binding intensity (ln)
1,TTTGTTAATTATAAATGTACATATTATATATATATA [XGTACX_site8870],8.42
2,TTTTAATTATATTATGCACACACAATTGGAAAAAAA [CACACA_site8598],10.2
3,TATTTTATCATTTGCACACGCACACCCACATAAAAA [CACACA_site354],10.5
4,AAAGAAAGAAAGAAAAGTACTTAAACTTTTAAAAAT [XGTACX_site8531],6.03
5,ATATATATATATATTACACACATGTGCAATTAAAAT [CACACA_site1778],10.7
6,AAATAATAAAAAAAATGTACACGTAAATATTATATT [XGTACX_site8125],6.99
7,TTTATCAAAATAAATGCACACAAATTGCACATATCT [CACACA_site8281],10.9
8,TGTCCTTATTTGCACACACACATATAAGAAATTTAA [CACACA_site7485],10.5
9,GTGCAAAATATTTTTACACACAAATTTTTACAACAG [CACACA_site3357],8.07
10,TCCAATTGTTCTAGTGTGCACATAAATAAATCTCAT,11
11,CTAAATTGTTAATAGAGTACATTTGTATAATATAAG [XGTACX_site594],6.44
12,CAAAACAAAGTTGCCGCACACAGATACGCACCCAAG [CACACA_site3455],7.09
13,TGCACAAAATTATGCACACACCTAAAATTAATTTTT [CACACA_site5596],10.8
14,AATACAAAAAAAGGTACACACATAATATATTTATTA [CACACA_site2628],6.46
15,ATACATAAAATTAAAACACACATTTGATTAAATACG [CACACA_site7088],6.6
16,TTTTTCATATTATACTTTTATATACATATATAAAAA [XGTACX_negctrl_site281],6.49
17,TTTTTAAAAATATACACACACAGATATTATATATAT [CACACA_site786],6.94
18,CCTATTTATATATACACACACATATATAAATAAATA [CACACA_site2991],6.95
19,AAGTTTAAAGGAATTACACAAACAAGCAAATATATA [CACACA_negctrl_site857],6.92
20,TTAGGAAGCTCACAAAATAAAGTGAAAAGAAGAAAA [XGTACX_negctrl_site572],6.45
21,AAAAATATTAAAAGGCGTACAATACCTGTATGCAAC [XGTACX_site6069],6.12
22,TTCAAAACTTAAAATCGTACAAGACAATTATTATAT [XGTACX_site6626],6.32
23,GATGTTCATCACTACACACACAAAGAAATATAAATA [CACACA_site7294],6.57
24,ATGTTCATTATATGCACACATATATATAAATGTAAT [CACACA_site2908],10.2
25,ATGGACTTTTATAGTTGTACATACTATGAGAACTTT [XGTACX_site2800],7.08
